{
  "source": "PubChem BioAssay (EPA / NIEHS)",
  "note": "The source made the active and inactive calls. The calls were made as follows: active = hit-call score of the fitted dose curve at least 0.9, where 1 is the maximum; inactive = score below 0.9.",
  "data": [
    {"read-out": "MicroRNA 122 (MIR122), gene 406906", "experiment": "LTEA_HepaRG_MIR122: Life Technologies and Expression Analysis (LTEA) Assay for MicroRNA 122 (MIR122) using HepaRG (AID 2283516)", "conditions": "mRNA level, 48 h; actives raise or lower the signal", "procedure": "LTEA_HepaRG is a cell based, multiplexed-readout assay that uses HepaRG, a human liver cell line, with measurements taken at 48 hours after chemical dosing on a 96-well plate.LTEA_HepaRG_MIR122 is one of 102 assay component(s) measured in the LTEA HepaRG cell culture assay. It is a marker of MicroRNA.Data from the assay component LTEA_HepaRG_MIR122 was analyzed into 1 endpoint. This assay endpoint, LTEA_HepaRG_MIR122, was analyzed with bidirectional fitting relative to DMSO as the negative control and baseline of activity. Using a type of inducible reporter, measures of mRNA induction for gain or loss-of-signal activity can be used to understand regulation of transcription factor activity. To generalize the intended target to other relatable targets, this assay endpoint is annotated to the microrna intended target family, where the subfamily is post-transcriptional regulation.\nA total of 1060 chemcials from the ToxCast library were tested in eight-point concentration-response experiments. Cell culture and cytotoxicity assays were conducted at Thermo Fisher Scientific's Custom Services facility (Madison, WI). A single lot of human HepaRG cells (Thermo Fisher Scientific, Frederick, MD) was used for the cell culture experiments. 96-well format collagen type I coated plates of human HepaRG cells were prepared using established methods. Briefly, cryopreserved HepaRG cells were thawed, plated at a density of approximately 100,000 cells/well in HepaRG Thaw, Plate, and General Purpose media (HPRG770, Thermo Fisher Scientific), and incubated for 48 hours. 0.5% DMSO was selected as vehicle control to balance the requisite need of DMSO in HepaRG cultures to maintain differentiation (for example, baseline metabolism, proportions of hepatocytes vs. cholangiocytes), while enabling further hepatic receptor pathway activation (for example, PXR and CAR) in response to chemical exposure. 48 hours after plating, the culture medium was replaced with HepaRG Serum-Free Incudtion Media. Cells were exposed to each test chemical in duplicate and maintained in CO2 incubators for another 48 hours. Chemical plates were thawed to room temperature and 200x concentrations of treatment groups were prepared. 8-point conentration-reponse curves were made with the highest exposure at 100 uM, followed by half-log dilutions, all in 0.5% DMSO. Each test plate contained variouse controls, induction positive controls (1mM phenobarbital), cytotoxicity positive controls ([…] aflatoxin B1), vehicle controls (0.5% DMSO), and total lysis controls (0.5% DMSO). Cell morphology images were taken using an Essen IncuCyte FLR automated microscope, with six 96-well plates imaged in about 24 minutes. Images were captured and exported and JPEG files. Spent culture media was transfered to black-well plates for the LDH assay, and remaining media was sorted at -80 C for later use. Cells were treated with RLT buffer and frozen until shipped for gene expression analysis. Total RNA was isolated from the cell suspension in 75 uL of Buffer RLT (Qiagen, Germantown, MD 20874) by Quintiles/Expression Analysis (Durham, NC) using a custom isolation procedure. Total RNA from each plate well was transferred to a preamplification plate. Fluidigm's 96.96 Dynamic ArrayTM (Fluidigm, Amsterdam, the Netherlands) technology was used for gene expression analyses by quantitative reverse transcription polymerase chain reaction (qRT-PCR, performed by Quintiles/Expression Analysis, Durham, NC)89. Standard TaqManTM Assays (Applied Biosystems/ThermoFisher Scientific, Foster City, CA) were used to assess the expression of 93 genes selected based on their selectivity and sensitivity to important hepatic receptors known to be modulated by environmental chemicals; importance in human hepatocyte functionality; and hepatotoxicity. […]", "values": [
      {"smiles": "c1ccc(C2CO2)cc1", "note": "(stereo not given)", "outcome": "inactive"},
      {"smiles": "CN(C)C(=O)Nc1ccc(Cl)cc1", "outcome": "inactive"},
      {"smiles": "OCCCl", "outcome": "inactive"},
      {"smiles": "O=C(Oc1ccc(Br)cc1)N1CCN2CCC1CC2", "outcome": "inactive"},
      {"smiles": "ClCCOCCCl", "outcome": "inactive"},
      {"smiles": "C=CCc1ccc2c(c1)OCO2", "outcome": "inactive"},
      {"smiles": "c1ccc2c(c1)oc1ccccc12", "outcome": "inactive"},
      {"smiles": "Clc1ccc(Cl)c(Cl)c1", "outcome": "inactive"},
      {"smiles": "Clc1ccc(C(c2ccc(Cl)cc2)C(Cl)Cl)cc1", "outcome": "inactive"},
      {"smiles": "CCOC(=O)[C@]1(c2ccccc2)Oc2ccccc2[C@@H]1N", "outcome": "inactive"},
      {"smiles": "C[N+](C)(C)CC1CO1", "note": "(stereo not given)", "outcome": "inactive"},
      {"smiles": "CC(C)(C)OOC(C)(C)CCC(C)(C)OOC(C)(C)C", "outcome": "inactive"},
      {"smiles": "CCC[CH2][Sn]([Cl])([CH2]CCC)[CH2]CCC", "AC50": "12.8 µM (active)"},
      {"smiles": "[Cl-].[Cl-].[Hg+2]", "outcome": "inactive"},
      {"smiles": "CC(C)(OOC(C)(C)c1ccccc1)c1ccccc1", "outcome": "inactive"},
      {"smiles": "O=C(N[C@H](c1ccccc1)[C@@H]1CN2CCC1CC2)c1c(Cl)ccc(C(F)(F)F)c1Cl", "AC50": "46.2 µM (active)"},
      {"smiles": "[O-][Cl+]O", "outcome": "inactive"},
      {"smiles": "ClC1=C(Cl)[C@]2(Cl)[C@H]3[C@H]([C@@H]4C=C[C@H]3C4)[C@@]1(Cl)C2(Cl)Cl", "outcome": "inactive"},
      {"smiles": "Nc1ccc(Oc2ccc(N)cc2)cc1", "outcome": "inactive"},
      {"smiles": "Nc1ccc(Cc2ccc(N)cc2)cc1", "outcome": "inactive"},
      {"smiles": "N#CC(Br)(Br)C(N)=O", "outcome": "inactive"},
      {"smiles": "OCCCBr", "outcome": "inactive"},
      {"smiles": "COC(=O)Nc1nc2ccccc2[nH]1", "outcome": "inactive"},
      {"smiles": "CCCCCCCCOC(=O)c1ccc(C(=O)OCCCCCCCC)c(C(=O)OCCCCCCCC)c1", "outcome": "inactive"},
      {"smiles": "Cn1cc(-c2ccccc2)c(=O)c(-c2cccc(C(F)(F)F)c2)c1", "outcome": "inactive"},
      {"smiles": "CCN(CC)N=O", "outcome": "inactive"},
      {"smiles": "c1ccc(N=Nc2ccccc2)cc1", "outcome": "inactive"},
      {"smiles": "O=C(Nc1ccccc1)c1ccccc1I", "AC50": "50 µM (active)"},
      {"smiles": "CN(C)c1ccccc1", "outcome": "inactive"},
      {"smiles": "CC(C)(C)C(O)(CCc1ccc(Cl)cc1)Cn1cncn1", "note": "(stereo not given)", "AC50": "78.1 µM (active)"},
      {"smiles": "OCCOCCO", "outcome": "inactive"},
      {"smiles": "CCCSC(=O)N(CCC)CCC", "outcome": "inactive"},
      {"smiles": "CCCCCCCCn1sccc1=O", "AC50": "82.3 µM (active)"},
      {"smiles": "Cc1ccc([N+](=O)[O-])cc1", "outcome": "inactive"},
      {"smiles": "Nc1ccc(N=Nc2ccccc2)cc1", "AC50": "18.1 µM (active)"},
      {"smiles": "Nc1ccc([N+](=O)[O-])cc1", "outcome": "inactive"},
      {"smiles": "O=C(O)C1C2CCC(O2)C1C(=O)O", "note": "(stereo not given)", "AC50": "74.4 µM (active)"},
      {"smiles": "Brc1ccc(Oc2ccccc2)cc1", "outcome": "inactive"},
      {"smiles": "CC(C)(O)c1cnn2c(-c3ccc(F)c(-c4c(F)cccc4C#N)c3)cnc2n1", "AC50": "13.1 µM (active)"},
      {"smiles": "Cc1ccc(N=C=O)cc1N=C=O", "AC50": "50 µM (active)"}
    ]}
  ]
}
